These results are taken from PubChem BioAssay.

Calls of active or inactive are those of the source.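 How the source made its calls, unless noted: active means fluorescence slope after compound addition differing from the mean of all screened samples at 99.7% confidence, in either direction; inactive means the rest.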

Experiment [1] is described as follows: inhibitors of TNFa-induced NFkB p65 translocation, primary screen, imaging, HUVEC, MLSMR starter and 10KST1 sets (AID 438;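 active means inhibition above 20% together with a positive visual image hit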;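 further: compound added about 3h40 before a 20 min TNFalpha stimulation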;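 on inhibition: signal is the nuclear over cytoplasmic p65 intensity ratio per well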). Conditions: HUVEC TNFa-induced p65 nuclear translocation; cell count: measured here: nuclei count (cytotoxicity indicator), at 2.08 µM; inhibition: at 2 µM, stronger effect = higher value, 0% TNFa-plus-vehicle, 100% no-TNFa wells.
Experiment [2] in a line: inhibitors of mutant huntingtin aggregation, primary screen, imaging, exon1htt(103Q)mCFP cells, high-content imaging (AID 483;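 active means visual image review flags a hit and inhibition of aggregation exceeds 20%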;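 further: compound exposure lasted 3 days before fixation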;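 on nuclei count: percent of the per-plate median nuclei count of sample wells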). Conditions: exon1htt(103Q)mCFP cell line, aggregate imaging, at 2 µM; inhibition of aggregation: stronger effect = higher value; nuclei count: measured here: cell count, toxicity.
Experiment [3] can be described thus: inhibitors of E-selectin induction by TNFa, primary screen, imaging, HUVEC, immunofluorescence, MLSMR starter and 10KST1 sets (AID 487;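 active means visually confirmed hit in the image check and inhibition above 20%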;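 on inhibition: signal is fraction of cell area covered by stained E-selectin grains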;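 on nuclei count: 100% = median nuclei count of all wells on the same plate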). The conditions noted are these: HUVEC TNFalpha-induced E-selectin immunofluorescence imaging, at 2 µM; inhibition: stronger effect = higher value; nuclei count: measured here: cell number, toxicity.
Experiment [4] deals with Voltage-gated potassium channel subunit beta-2 (Rattus norvegicus) (UniProt P62483). Kind of experiment: KvBeta enzyme negative modulators, primary screen, biochemical, NADPH fluorescence (AID 622;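 active means fluorescence slope higher than the sample average by over 3 SD, cut at about -0.22 in these data, passing the limit was not always enough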;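 further: slope of raw intensity against log time taken from 70 to 1610 s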). The conditions noted are these: recombinant KvBeta, 4-cyanobenzaldehyde reduction, at 10 µM, stronger effect = higher value.
Chain of Voltage-gated potassium channel subunit beta-2 (Rattus norvegicus) (P62483 whole entry, looked up): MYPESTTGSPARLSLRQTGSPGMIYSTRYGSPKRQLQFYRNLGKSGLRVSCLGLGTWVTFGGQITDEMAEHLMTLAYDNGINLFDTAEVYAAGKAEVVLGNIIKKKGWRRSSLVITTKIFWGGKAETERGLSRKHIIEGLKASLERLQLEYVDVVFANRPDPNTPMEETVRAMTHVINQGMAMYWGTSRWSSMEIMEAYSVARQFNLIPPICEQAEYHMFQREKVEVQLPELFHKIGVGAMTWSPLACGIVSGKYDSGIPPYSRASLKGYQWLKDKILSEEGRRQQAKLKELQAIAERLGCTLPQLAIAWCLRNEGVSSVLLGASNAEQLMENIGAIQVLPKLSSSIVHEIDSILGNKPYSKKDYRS
The target is the same in experiment [5]. The experiment in a line: KvBeta positive modulators, primary screen, biochemical, NADPH fluorescence (AID 623;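 active means NADPH fluorescence slope more negative than the mean of all samples by about 3 SD, 99.7% confidence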;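 further: fluorescence intensity change per second fitted from 20 to 320 s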). Conditions: Recombinant KvBeta, NADPH fluorescence decrease slope, 10 min; at 10 µM; stronger effect = lower value.
Experiment [6] concerns the target Alpha-2C adrenergic receptor (Homo sapiens) (UniProt P18825). Kind of experiment: modulators of alpha2C/GIRK thallium flux, primary screen, cell-based, HEK293 alpha2C/GIRK1/2 (AID 624).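 Further: slope of fluorescence ratio to pre-addition baseline per second over 15 to 24 s.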 The conditions noted are these: thallium flux BTC fluorescence, at 10 µM, actives lie on both sides.
A short description of experiment [7]: inhibitors of Sendai virus-induced IRF3 signaling, primary screen, TLR/RLR signaling modifier project, cell-based, Sendai virus stimulus, luciferase, 10K MLSCN set (AID 602276;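 active means inhibition at or above 50% at 10 µM; inactive means inhibition below 50%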;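 further: firefly luciferase from ISG56 promoter only with Renilla not read in this screen; 0% = Sendai virus plus DMSO and 100% = medium plus DMSO without virus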). Conditions: HEK293 RL24 IRF3 luciferase reporter, at 10 µM, stronger effect = higher value. For orientation: In a reporter assay the amount or activity of a reporter protein is the signal.
The nature of experiment [8]: inhibitors of poly I:C-induced TLR3 signaling, primary screen, cell-based, poly I:C stimulus, luciferase, 10K MLSCN set (AID 602277;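 active means inhibition of the reporter signal at or above 50%; inactive means inhibition below 50%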). The conditions noted are these: HEK293-TLR3 RL24 IRF3 luciferase reporter, at 10 µM, stronger effect = higher value.

Chain of Alpha-2C adrenergic receptor (Homo sapiens) (P18825 whole entry, looked up): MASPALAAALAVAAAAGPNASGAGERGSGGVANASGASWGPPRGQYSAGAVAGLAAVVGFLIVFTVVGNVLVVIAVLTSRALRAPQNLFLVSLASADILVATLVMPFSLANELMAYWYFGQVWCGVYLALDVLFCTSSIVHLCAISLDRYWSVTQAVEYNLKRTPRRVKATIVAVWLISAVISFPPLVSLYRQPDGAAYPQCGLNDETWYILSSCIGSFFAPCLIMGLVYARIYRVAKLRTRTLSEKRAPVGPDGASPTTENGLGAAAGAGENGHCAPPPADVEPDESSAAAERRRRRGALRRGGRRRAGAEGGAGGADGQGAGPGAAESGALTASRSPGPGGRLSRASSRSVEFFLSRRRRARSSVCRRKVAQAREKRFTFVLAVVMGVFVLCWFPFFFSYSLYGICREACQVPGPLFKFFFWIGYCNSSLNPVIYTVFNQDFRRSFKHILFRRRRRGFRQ

In general, inhibition refers to the drop in the measured response relative to a control, in per cent. For the compound `N#CC(C(=O)c1ccco1)c1ccccn1` (centres undefined), the cell count in experiment [1] amounted to 699. Moreover, the inhibition in experiment [1] is 2.8% (inactive); in experiment [3], 43.2% (inactive); in experiment [7], -8.81% (inactive); in experiment [8], -54% (inactive). In experiment [2], the inhibition of aggregation is -5.3% (inactive). The nuclei count in experiment [2] stood at 108%; in experiment [3] it was 94.7%. Further, the fluorescence slope in experiment [4] is -0.367 (inactive). Also, in experiment [5], the NADPH fluorescence slope is -2e-05 (inactive). Moreover, the slope in experiment [6] is 0.00116 (inactive).
Take `O=C(NC1CCCC1)C(c1cccs1)N(C(=O)c1ccno1)c1ccccc1` (centres undefined): the cell count in experiment [1] is 648. In addition, the inhibition in experiment [1] was -3.2% (inactive); in experiment [3], 38.6% (inactive); in experiment [7], 3.89% (inactive); in experiment [8] it was 21.8% (inactive). The inhibition of aggregation in experiment [2] is -3.9% (inactive). Also, the results for the nuclei count in experiment [2] and in experiment [3] were 101% and 94.7%, respectively. Besides, the fluorescence slope in experiment [4] is -0.607 (inactive). In addition, the NADPH fluorescence slope in experiment [5] was -4.3e-05 (inactive). The slope in experiment [6] is 0.00635 (inactive).
In the case of `Cc1ccc(S(=O)(=O)N2CCC(C(=O)NCCN3CCCCCC3)CC2)cc1`, the cell count in experiment [1] is 768. Moreover, the inhibition in experiment [1] is -9.5% (inactive); in experiment [3], -87.4% (inactive); in experiment [7], 11.2% (inactive); in experiment [8], 32.9% (inactive). Moreover, the inhibition of aggregation in experiment [2] is -2.1% (inactive). Further, the nuclei count in experiment [2] was 102%; in experiment [3], 110%. Also, in experiment [4], the fluorescence slope is -0.456 (inactive). Moreover, in experiment [5], the NADPH fluorescence slope was -6.3e-05 (inactive). In addition, the slope in experiment [6] is 0.00469 (inactive).
For the compound `Cc1ccc(S(=O)(=O)Cn2nnnc2CN(Cc2ccco2)CC2CCCO2)cc1` (centres undefined), in experiment [1], the cell count worked out at 380. Also, the inhibition in experiment [1] is -1% (inactive); in experiment [3] it was -58.1% (inactive); in experiment [7], -5.71% (inactive); in experiment [8] it was 0.385% (inactive). Besides, the inhibition of aggregation in experiment [2] is 2.3% (inactive). In addition, the nuclei count was determined as 99.8% in experiment [2] and 69.6% in experiment [3]. In experiment [4], the fluorescence slope is -0.588 (inactive). In addition, the NADPH fluorescence slope in experiment [5] is -4.2e-05 (inactive). Besides, in experiment [6], the slope is 0.00299 (inactive).
For the compound `CN=C(Nc1ccc2c(c1)OCO2)SC1CC(=O)N(c2ccccc2)C1=O` (centres undefined), the cell count in experiment [1] was determined as 699. In addition, the inhibition in experiment [1] is 11% (inactive); in experiment [3], 7.9% (inactive); in experiment [7], 10% (inactive); in experiment [8], 17.2% (inactive). The inhibition of aggregation in experiment [2] was 6.4% (inactive). Besides, the figures for the nuclei count in experiment [2] and in experiment [3] were 95.4% and 112%, respectively. Further, the fluorescence slope in experiment [4] was -0.381 (inactive). Also, the NADPH fluorescence slope in experiment [5] is -3.2e-05 (inactive). Further, the slope in experiment [6] was 0.00557 (inactive).
As to `COc1ccc(CNC(=O)CN(C(=O)c2ccc(CN3CCOCC3)o2)C2CCCC2)cc1`, the cell count in experiment [1] stood at 449. Besides, the inhibition is 5.5% (inactive) in experiment [1], -94.6% (inactive) in experiment [3], 17.1% (inactive) in experiment [7] and 11.7% (inactive) in experiment [8]. In experiment [2], the inhibition of aggregation is -0.5% (inactive). Also, the values for the nuclei count in experiment [2] and in experiment [3] were 98.3% and 107%, respectively. The fluorescence slope in experiment [4] was -0.613 (inactive). Moreover, the NADPH fluorescence slope in experiment [5] is -4.4e-05 (inactive). Also, the slope in experiment [6] was 0.00446 (inactive).
In the case of `CC(C)Cc1cc(C(=O)Nc2c(F)cc(F)cc2Br)no1`, the cell count in experiment [1] amounted to 783. Moreover, the inhibition was 7.4% (inactive) in experiment [1], -4.5% (inactive) in experiment [3], -6.27% (inactive) in experiment [7] and 2.03% (inactive) in experiment [8]. In experiment [2], the inhibition of aggregation is -5% (inactive). For the same compound, the nuclei count is 114% in experiment [2] and 120% in experiment [3]. Moreover, the fluorescence slope in experiment [4] was -0.594 (inactive). Moreover, the NADPH fluorescence slope in experiment [5] was 3.8e-06 (inactive). Also, the slope in experiment [6] was 0.00483 (inactive).
In the case of `O=C(CSc1nnc(-c2ccccc2F)o1)OCc1ccccc1`, the cell count in experiment [1] was found to be 323. Further, the inhibition in experiment [1] was 8.7% (inactive); in experiment [3], -69.6% (inactive); in experiment [7], 4.91% (inactive); in experiment [8], 34.1% (inactive). Also, in experiment [2], the inhibition of aggregation was -1.8% (inactive). The results for the nuclei count in experiment [2] and in experiment [3] were 89.1% and 99.9%, respectively. Further, the fluorescence slope in experiment [4] was -0.428 (inactive). Moreover, in experiment [5], the NADPH fluorescence slope was 1.9e-05 (inactive). Besides, the slope in experiment [6] is 0.00527 (inactive).
For `Cc1ccc(C(c2nnnn2CCC(C)C)N2CCN(C)CC2)cc1` (centres undefined), the cell count in experiment [1] was found to be 417. For the same compound, the inhibition was 1% (inactive) in experiment [1], -73.9% (inactive) in experiment [3], 13.9% (inactive) in experiment [7] and -3.3% (inactive) in experiment [8]. In addition, in experiment [2], the inhibition of aggregation was 8.9% (inactive). The nuclei count came to 73.1% in experiment [2] and 108% in experiment [3]. For the same compound, in experiment [4], the fluorescence slope is -0.598 (inactive). Besides, the NADPH fluorescence slope in experiment [5] was -4.8e-05 (inactive). In addition, the slope in experiment [6] is 0.00252 (inactive).
As to `C=CCn1c(SCC(=O)Nc2cccc(OC)c2)nnc1-c1cccnc1`, in experiment [1], the cell count amounted to 619. The inhibition in experiment [1] is -4.8% (inactive); in experiment [3], -52.7% (inactive); in experiment [7], 10.5% (inactive); in experiment [8] it was 16.9% (inactive). In experiment [2], the inhibition of aggregation was 0.3% (inactive). Also, the nuclei count in experiment [2] stood at 118%; in experiment [3], 104%. Also, the fluorescence slope in experiment [4] was -0.527 (inactive). Also, the NADPH fluorescence slope in experiment [5] was -9.5e-06 (inactive). The slope in experiment [6] was 0.00671 (inactive).
Regarding `O=C(Nc1ccc2c(c1)OCO2)c1cc2ncc(Br)cn2n1`, the cell count in experiment [1] stood at 588. Also, the inhibition is 6.6% (inactive) in experiment [1], -73.8% (inactive) in experiment [3], 5.44% (inactive) in experiment [7] and 11.5% (inactive) in experiment [8]. For the same compound, the inhibition of aggregation in experiment [2] was -4.4% (inactive). The values for the nuclei count in experiment [2] and in experiment [3] were 107% and 104%, respectively. In experiment [4], the fluorescence slope was -0.624 (inactive). For the same compound, the NADPH fluorescence slope in experiment [5] is 1.6e-05 (inactive). The slope in experiment [6] was 0.00236 (inactive).
`COc1ccc(C(=O)Nc2cccc(-c3nc4ncccc4o3)c2C)cc1OC`: the cell count in experiment [1] turned out to be 729. Besides, the inhibition in experiment [1] is -44.9% (inactive); in experiment [3], -22.4% (inactive); in experiment [7], -16.3% (inactive); in experiment [8] it was -34.5% (inactive). For the same compound, the inhibition of aggregation in experiment [2] is -4.4% (inactive). Besides, the nuclei count is 96.1% in experiment [2] and 109% in experiment [3]. Moreover, the fluorescence slope in experiment [4] is -0.562 (inactive). The NADPH fluorescence slope in experiment [5] is 1.4e-05 (inactive). The slope in experiment [6] was 0.00564 (inactive).
On to `Cc1ccccc1NS(=O)(=O)c1cc(S(C)(=O)=O)ccc1Cl`, for which the cell count in experiment [1] is 552. Besides, the inhibition in experiment [1] was 7.7% (inactive); in experiment [3] it was -43.9% (inactive); in experiment [7], -5.83% (inactive); in experiment [8], 4.63% (inactive). Also, the inhibition of aggregation in experiment [2] was -3% (inactive). Moreover, the nuclei count in experiment [2] is 102%; in experiment [3], 119%. Besides, the fluorescence slope in experiment [4] was -0.436 (inactive). Also, the NADPH fluorescence slope in experiment [5] was 2.4e-05 (inactive). In addition, the slope in experiment [6] was 0.00562 (inactive).
Consider `COCCN(CCOC)c1ncnc2c1cnn2-c1ccccc1`, for which the cell count in experiment [1] is 636. Besides, the inhibition in experiment [1] is -8.5% (inactive); in experiment [3], -14.8% (inactive); in experiment [7], -24.8% (inactive); in experiment [8], -50.6% (inactive). Moreover, the inhibition of aggregation in experiment [2] is -21.1% (inactive). Moreover, the nuclei count in experiment [2] turned out to be 113%; in experiment [3], 107%. For the same compound, the fluorescence slope in experiment [4] is -0.531 (inactive). In experiment [5], the NADPH fluorescence slope was -2.1e-05 (inactive). The slope in experiment [6] was 0.00603 (inactive).
